The sample as a whole holds a higher share of hits than the screen did.
HIV RNase H inh-1 = inhibitors of HIV-1 reverse transcriptase RNase H; P04585; RT-RNase H RNA/DNA duplex cleavage, fluorescence; inhibition, % at 10 µM; hit rate 1.9% among 65,000; AID 565; in the data active means inhibition above about 50%
RmlCD inh mix = inhibitors of RmlC and RmlD coupled enzymes; RmlC/RmlD coupled enzyme inhibition, 384-well mixture HTS; inhibition, % at 5.5 µM; hit rate 0.39% among 110,000; in the data active means inhibition above about 30%, passing the limit was not always enough; inconclusive means no clear call, values can overlap the other calls
HIV RNase H inh-2 = confirmation of HIV-1 reverse transcriptase RNase H inhibitors; hit rate 39% among 1,000; shares compounds with HIV RNase H inh-1; inhibition, % at 10 µM; Recombinant RT RNase H, fluorescent RNA/DNA duplex cleavage; AID 651; in the data active means inhibition above about 48%; inconclusive means no clear call, values can overlap the other calls
A number is an active result; i = inactive; ? = inconclusive; nt = no result shown.

SMILES	HIV RNase H inh-1	RmlCD inh mix	HIV RNase H inh-2
CCCCNc1c(C(=O)OCC)c(C)nc2c1cnn2CC	nt	i	nt
Cc1ccc(S(=O)(=O)N2CCC(=O)N(CCO)CC2)cc1	nt	i	nt
Cc1ccc(CN(CC(=O)N/N=C/c2ccco2)S(=O)(=O)c2ccc(C)cc2)cc1	nt	i	nt
COc1ccc2[nH]c(=O)c(CN(C3CCCCC3)C(c3nnnn3Cc3ccco3)C(C)C)cc2c1 (stereo not drawn)	51	nt	55
C=CCOCC(O)CS(=O)(=O)Cc1ccc(Cl)cc1 (stereo not drawn)	nt	i	nt
COC(=O)C[C@H]1c2cc(C(F)(F)F)ccc2S(=O)(=O)N1Cc1ccccc1OC	nt	i	nt
CCOC(=O)c1cc2c(=O)n3ccccc3nc2n(Cc2ccccc2Cl)c1=N	i	nt	nt
COC(=O)c1ccccc1S(=O)(=O)N(Cc1cc2cc3c(cc2[nH]c1=O)OCO3)C1CCCCC1	53	nt	52
COC(=O)c1cc(C(=O)OC)cc(S(=O)(=O)Nc2ccc(Cl)c(N)c2)c1	i	i	nt
COC(=O)c1ccc(C(=O)OC)c(NC(=O)c2ocnc2C)c1	i	nt	nt
Cc1cc(C)cc(OCC(=O)Nc2cccc(C(=O)O)c2)c1	nt	i	nt
O=C(CNC(=O)c1ccc(Cl)cc1Cl)NCCCn1ccnc1	nt	i	nt
O=C(O)c1cnc2ccccc2n1	82.3	i	i
CC(C)OC(=O)c1c(N)sc2c1CCCC2	87	nt	?
O=c1c2[nH]c3ccccc3c2ncn1CCN1CCCCC1	78	i	i
O=C(O)C1CCC(=O)N1Cc1ccccc1Cl (stereo not drawn)	i	i	nt
CCNc1nc(N)nc(Oc2ccc(OCCOc3ccc(Cl)cc3Cl)nn2)n1	i	i	nt
CCOC(=O)c1cc2sc(C)cc2n1CC(=O)Nc1ccc2c(c1)OCCO2	58	i	?
CC1=C(C)NC(=S)SC1	55	i	i
O=C(Nc1cnn(Cc2ccc(F)cc2)c1)c1cc2nc(-c3ccco3)cc(C(F)(F)F)n2n1	59	?	i
CC1CC(C)(C)NC(=O)O1 (stereo not drawn)	i	i	nt
CCOC(=O)c1ccc(NS(=O)(=O)c2c(N)n(C)c(=O)n(C)c2=O)cc1	nt	i	nt
CCOC(=O)c1c(NC(=O)c2ccc(Cl)s2)sc(C)c1C	i	i	nt
Cc1cc(OCC(=O)N(C)C)c2c(-c3ccccc3)cc(=O)oc2c1	i	i	nt
Cc1ccccc1NC(NC(=O)c1cccs1)C(Cl)(Cl)Cl (stereo not drawn)	nt	i	nt
SMILES	HIV RNase H inh-1	RmlCD inh mix	HIV RNase H inh-2
COc1ccc(CCNC(=O)COc2ccc(S(=O)(=O)NC(C)C)cc2Cl)cc1OC	nt	i	nt
CCOC(=O)c1cc2c(=O)n3ccccc3nc2n(CCCOC)c1=NC(=O)C(C)(C)C	i	i	nt
CCOC(=O)c1c(N)sc(=S)c2c1CCC2	i	i	nt
CCN(CC)S(=O)(=O)c1ccc(NC(=O)Cn2c(=O)sc3ccccc32)cc1	i	i	nt
CC(C)CN(CC(C)C)C(=O)CS(=O)(=O)Cc1ccccc1	i	i	nt
N#Cc1c2c(c(-c3ccco3)[nH]c1=O)CCCC2	i	i	nt
CCOC(=O)c1ccc(NC(=O)CC2C(=O)N(c3ccc(F)cc3)C(=O)N2CCC(C)C)cc1 (stereo not drawn)	nt	i	nt
CCOc1cccc(C=Nc2cc(C)cc(C)c2O)c1O	91	i	74
Cc1cc2nn(-c3cccc4ccccc34)nc2cc1N	67	i	i
NC(=O)c1c(NC(=O)CN2C(=O)CCC2=O)sc2c1CCCCC2	85	i	i
CC(=O)NCCc1c[nH]c2ccc(O)cc12	nt	i	nt
C#CCOCCOCCOCCNc1nc(N2CCN(C(=O)[C@H](CCC(=O)O)n3cc(C(N)[C@H](C)CC)nn3)CC2)nc(N2CCN(C(=O)[C@H](CCC(=O)O)n3cc(C(N)[C@H](C)CC)nn3)CC2)n1 (stereo partly drawn)	nt	i	nt
CC1Oc2ccccc2N(Cc2ccccc2Cl)C1=O (stereo not drawn)	i	i	nt
COC(=O)CSC1=NS(=O)(=O)c2ccccc21	66	i	i
Cc1ccc(S(=O)(=O)/C(C#N)=C/c2c(N3CCC(C(N)=O)CC3)nc3ccccn3c2=O)cc1	nt	i	nt
CCOC(=O)c1c(NC(=O)c2cc(C3CC3)on2)sc2c1CCCC2	84	nt	94
CCOC(=O)N1CCN(C(=O)c2cnn3c(C(F)F)cc(-c4ccc(C)cc4)nc23)CC1	i	i	nt
Cc1c(C(N)=O)sc(N)c1C(=O)OC(C)C	84	i	i
Cc1cnc(-c2nnc(N(C)C(=O)C3CCOC3)s2)cn1 (stereo not drawn)	i	nt	nt
CCc1nnc(NC(=O)c2c(O)c3cccc4c3n(c2=O)CC4)s1	i	nt	nt
O=C(/N=C1\NC(=O)C(F)(C(F)(F)F)S1)NC1CCCCC1 (stereo not drawn)	87	i	i
CCCCCc1nnc(NC(=O)C2CCCO2)s1 (stereo not drawn)	64	i	nt
Cc1cc(C)c(NC(=O)Cn2c(=O)n(Cc3ccco3)c(=O)c3ccccc32)c(C)c1	69	i	73
COc1cc(O)c(C(C)=O)c(CC(=O)O)c1	nt	i	nt
COCCNC(=O)C1CC(c2ccc(C(F)(F)F)cc2)=NO1 (stereo not drawn)	nt	i	nt
SMILES	HIV RNase H inh-1	RmlCD inh mix	HIV RNase H inh-2
O=C(NCc1ccccc1)c1c(O)c2cccc3c2n(c1=O)CCC3	i	i	nt
CCCCCn1c(SCCCC)nc2c1c(=O)[nH]c(=O)n2C	71	?	61
c1ccc2c(c1)oc1c(N3CCN(Cc4ccc5c(c4)OCO5)CC3)ncnc12	i	i	nt
O=C(O)C(O)c1ccco1 (stereo not drawn)	57	nt	i
C=CCn1c(SCC(=O)NCc2ccco2)nc2sc3c(c2c1=O)CCCC3	nt	i	nt
O=C(O)c1ccc2[nH]c3c(c2c1)CSCC3	66	i	i
COn1c(SC2CCCCC2)nc2ccccc2c1=O	i	i	nt
COCCNC(=O)C(OC(=O)CC1Sc2ccccc2NC1=O)c1ccccc1 (stereo not drawn)	nt	i	nt
CN(C(=O)C1CCOC1)c1nnc(-c2ccccn2)s1 (stereo not drawn)	i	i	nt
Cc1nn(Cc2ccccc2)c(C)c1NC(=O)c1cc2nc(-c3ccco3)cc(C(F)(F)F)n2n1	i	i	nt
Nc1ccc2nn(-c3cccc4ccccc34)nc2c1	i	i	nt
CCOC(=O)c1nnn(-c2nonc2N)c1CSc1ccccn1	i	i	nt
COc1ccc(N2CSC3=C(C#N)C(c4cccc(OC)c4OC)CC(=O)N3C2)cc1 (stereo not drawn)	75	i	i
C=C(C)c1sc(-c2ccc(Cl)cc2)nc1C	nt	i	nt
CCCOc1ccc(N2C(=O)C3ON(c4ccccc4)C(CCC)C3C2=O)cc1 (stereo not drawn)	nt	i	nt
CCOC(=O)c1c(NC(=O)c2cc(C3CC3)on2)sc(C(C)=O)c1C	68	nt	i
COC(=O)c1ccc(C(=O)OC)c(NC(=O)CN(c2ccc3c(c2)OCO3)S(C)(=O)=O)c1	nt	i	nt
NC(=O)c1c(NC(=O)CN2CCCC2)sc2c1CCCC2	i	i	nt
CC1(C)Oc2ccc(C(=O)NC3CCCC3)cc2N(CC(=O)NC2CCCCC2)C1=O	73	i	i
COCCN1C(=O)N[C@@H](c2cccs2)C(C(C)=O)=C1C	nt	i	nt
CCN1CCN(C(=O)c2cc3c(=O)n4ccccc4nc3n2Cc2ccccc2)CC1	i	nt	nt
O=C(NCc1ccco1)c1cc2cc3ccc(Cl)cc3nc2o1	65.9	i	58.3
CNC(=O)c1c(N)sc2c1CCCCC2	84	i	?
CCC1(C)Cc2c(sc3c2c(=O)n(C)c2nnc(SCc4ccc5c(c4)OCO5)n32)CO1 (stereo not drawn)	58	i	75
Cc1ccc(-c2cc(C(F)F)n3ncc(C(=O)NCc4ccco4)c3n2)cc1	70	i	74
CCCCN(CCCC)S(=O)(=O)c1ccc(C(=O)Nc2nnc(COC)o2)cc1	i	i	nt

Bioassay records: PubChem BioAssay, several laboratories
